A short description of assay [1]: qHTS assay for small molecule agonists of the p53 signaling pathway (AID 651631; calls by dose curve; also: nearly all actives have a fitted effect of over 15% in size; also: potency is read from the fitted curve at half-maximal effect). The method, boiled down:
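Read-out is beta-lactamase FRET fluorescence measured 2 h after substrate addition at room temperature, in HCT-116 cells with a p53 response element-driven reporter exposed to compounds for 16 h at 37 °C.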
(qHTS replaces the single test concentration by a dilution series.)

Assay [2] can be described thus: qHTS assay for small molecules that induce genotoxicity in human embryonic kidney cells expressing luciferase-tagged ATAD5 (AID 651632). Also: nearly all actives have a fitted effect of over 15% in size. In short, it runs like this: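 Genotoxicity read-out via ATAD5-luciferase: HEK293T cells, 16 hr compound incubation at 37C, Amplite detection.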
Assay [3] can be described thus: qHTS assay for small molecule agonists of the p53 signaling pathway - cell viability (AID 651633; calls by dose curve;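 also: p53RE-bla HCT reporter cells with a stable beta-lactamase p53 reporter; nearly all actives have a fitted effect of over 30% in size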). The method, boiled down: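 p53RE-bla cells were treated with compound for 16 hours at 37 C. Cytotoxicity was then measured as CellTiter-Glo luminescence after 30 min at room temperature.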
The nature of assay [4]: qHTS assay for small molecules that induce genotoxicity in human embryonic kidney cells expressing luciferase-tagged ATAD5 - cell viability (AID 651634; calls by dose curve; also: nearly all actives have a fitted effect of over 25% in size). The method, boiled down:
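Live-cell protease activity (CellTiter-Fluor, fluorescence) indicates viability. HEK293T cells with luciferase-tagged ATAD5; 15.5 hr compound treatment at 37C.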

Assay [5] can be described thus: qHTS assay for small molecule disruptors of the mitochondrial membrane potential - cell viability (AID 720634; calls by dose curve;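 also: human HepG2 liver cancer cells; nearly all actives have a fitted effect of over 20% in size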). The method, boiled down:
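Human hepatoma HepG2 cells were treated for 1 hr with test chemicals, then given m-MPI dye and CellTiter-Glo. Cell viability reflects luminescence proportional to cellular ATP.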

The nature of assay [6]: qHTS assay for small molecule disruptors of the mitochondrial membrane potential (AID 720635). The method, boiled down: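 HepG2 cells exposed to compound 1 hr at 37C, then Mito-MPS dye 30 min. Ratio read of aggregate (540/590 nm) versus monomer (490/535 nm) fluorescence.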
A short description of assay [7]: qHTS assay to test for compound auto fluorescence at 590 nm (red) in HepG2 cells (AID 720674). The method, boiled down:
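HepG2 cells, 2,000 per well in MEM with 10% FBS, attached overnight at 37 C, then got 23 nL compound or DMSO. After 1 hr at 37 C, 5% CO2, red fluorescence was read at 540/590 nm against Rose Bengal sodium as reference.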

A short description of assay [8]: qHTS assay to test for compound auto fluorescence at 535 nm (green) in HepG2 cells (AID 720675).
A short description of assay [9]: qHTS assay to test for compound auto fluorescence at 460 nm (blue) in HEK293 cells (AID 720678). In short, it runs like this: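 Cells were seeded and left to adhere for 4-5 hr at 37C. Compounds were then pin-transferred. After an overnight incubation at 37C under 5% CO2, intrinsic fluorescence at 405/460 nm was measured and referenced to triamterene.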
Assay [10] can be described thus: qHTS assay to test for compound auto fluorescence at 590 nm (red) in HEK293 cells (AID 720679). In short, it runs like this:
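Each well held 2,000 HEK293 cells in medium containing 10% dialyzed FBS. Following 4-5 hr attachment at 37C, 23 nL test compound or DMSO was added; plates sat overnight, and red fluorescence (540/590nm) was recorded.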

Assay [11] in a line: qHTS assay to test for compound auto fluorescence at 535 nm (green) in HEK293 cells (AID 720680).
A short description of assay [12]: qHTS assay to test for compound auto fluorescence at 460 nm (blue) in HEK293 cell free culture (AID 720681). In short, it runs like this: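 Compounds were added to cell-free DMEM with 10% FBS and fluorescence read directly. The blue channel used 405 nm excitation and 460 nm emission, with triamterene as the reference fluorophore.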
Assay [13] is described as follows: qHTS assay to test for compound auto fluorescence at 535 nm (green) in HEK293 cell free culture (AID 720682). In short, it runs like this:
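Fluorescein serves as the green reference fluorophore; each compound's intrinsic emission at 535 nm (excitation 485 nm) is reported as an equivalent amount of that dye, measured in serum-containing DMEM without cells.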

Assay [14] in a line: qHTS assay to test for compound auto fluorescence at 590 nm (red) in HEK293 cell free culture (AID 720683). In short, it runs like this: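 Cell-free wells of DMEM with 10% FBS received compound, and intrinsic fluorescence was read at excitation/emission 540/590 nm. Values expressed as equivalence to Rose Bengal sodium.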
A short description of assay [15]: qHTS assay to test for compound auto fluorescence at 590 nm (red) in HepG2 cell free culture (AID 720684). The method, boiled down:
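Compound was pinned into wells holding MEM with 10% FBS and no cells, and red fluorescence was read at Ex/Em 540/590 nm. Signal is expressed as auto fluorescence equivalency relative to Rose Bengal sodium.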

Assay [16] is described as follows: qHTS assay to test for compound auto fluorescence at 460 nm (blue) in HepG2 cell free culture (AID 720685). In short, it runs like this:
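Compound (23 nL) or DMSO pinned into cell-free MEM with 10% FBS; blue fluorescence read at 405/460 nm excitation/emission, expressed as auto-fluorescence equivalency to triamterene.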

Assay [17] in a line: qHTS assay to test for compound auto fluorescence at 535 nm (green) in HepG2 cell free culture (AID 720686).
The nature of assay [18]: qHTS assay to test for compound auto fluorescence at 460 nm (blue) in HepG2 cells (AID 720687). In short, it runs like this: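 HepG2 cells in MEM with 10% FBS, attached overnight at 37 C, were exposed to compound or DMSO for 1 hr at 37 C, 5% CO2. Blue fluorescence was read at 405/460 nm, with triamterene as reference fluorophore.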
Assay [19] addresses Glucocorticoid receptor (Homo sapiens) (UniProt P04150). Briefly: qHTS assay to identify small molecule agonists of the glucocorticoid receptor (GR) signaling pathway (AID 720691; active = well fitted activation curve with a large enough effect in the signal ratio in the repeat runs, not every such curve was filed as active; the % refers to the signal ratio). Conditions: GR-bla HeLa, beta-lactamase reporter ratio, 18 h; activation: at 62.4 µM (top of the series). In short, it runs like this:
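Beta-lactamase reporter activity, read as fluorescence intensity, was measured in GR-bla HeLa cells exposed to compounds for 18 h at 37 C and then loaded with LiveBLAzer B/G FRET substrate for 2 h at room temperature.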

The target is the same in assay [20]. Briefly: qHTS assay to identify small molecule antagonists of the glucocorticoid receptor (GR) signaling pathway (AID 720692; active = well fitted inhibition curve with a large enough effect in the signal ratio in the repeat runs, not every such curve was filed as active; the % refers to the signal ratio). In short, it runs like this: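 Fluorescence from cleaved LiveBLAzer B/G FRET substrate reports GRE-driven beta-lactamase in HeLa cells; compounds are tested against 5 nM dexamethasone (final) over 18 h at 37 C, substrate incubation 2 h at room temperature.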

In PubChem BioAssay (Tox21) one finds Potency and outcome data, which are given here for six compounds.

Structures are written as SMILES. Unmarked numbers belong to inactive results. Inconclusive results are not listed. Calls of active or inactive are those of the source. Unless noted, calls follow the shape of the dose curve; as a rule, active = well fitted curve in the direction sought with a large enough effect in the repeat runs; inconclusive = weak or mixed curves; inactive = no such curve, though single readings can be large; an effect the other way counts as inactive or inconclusive.

Chain of Glucocorticoid receptor (Homo sapiens) (P04150 whole entry, looked up): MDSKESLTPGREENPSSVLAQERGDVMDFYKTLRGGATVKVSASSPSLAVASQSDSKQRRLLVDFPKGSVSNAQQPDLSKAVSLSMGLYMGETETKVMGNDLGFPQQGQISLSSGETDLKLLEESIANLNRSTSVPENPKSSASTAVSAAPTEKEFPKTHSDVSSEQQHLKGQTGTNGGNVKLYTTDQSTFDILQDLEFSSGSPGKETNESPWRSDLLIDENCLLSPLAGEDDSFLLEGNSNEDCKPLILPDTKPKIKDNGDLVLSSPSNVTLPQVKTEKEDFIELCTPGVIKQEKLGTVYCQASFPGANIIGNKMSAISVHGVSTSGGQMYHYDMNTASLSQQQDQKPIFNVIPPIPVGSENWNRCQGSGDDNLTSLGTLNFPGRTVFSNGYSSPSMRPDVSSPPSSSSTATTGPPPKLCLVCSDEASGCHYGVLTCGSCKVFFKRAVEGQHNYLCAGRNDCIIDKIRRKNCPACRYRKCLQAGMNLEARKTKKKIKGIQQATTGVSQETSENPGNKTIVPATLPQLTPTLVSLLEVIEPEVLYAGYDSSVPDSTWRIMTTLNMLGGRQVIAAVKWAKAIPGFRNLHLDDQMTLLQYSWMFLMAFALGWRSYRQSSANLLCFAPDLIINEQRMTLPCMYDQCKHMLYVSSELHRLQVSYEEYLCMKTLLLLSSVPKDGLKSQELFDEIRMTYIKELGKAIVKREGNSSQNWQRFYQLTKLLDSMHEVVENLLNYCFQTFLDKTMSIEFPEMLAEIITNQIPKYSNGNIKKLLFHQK

With `NC[C@@H]1CC[C@@H](N)[C@@H](O[C@H]2[C@H](O)[C@@H](O[C@H]3O[C@H](CO)[C@@H](O)[C@H](N)[C@H]3O)[C@H](N)C[C@@H]2N)O1`, the Potency result in assay [1], in assay [2], in [3], in [4], in assay [5] and in assay [6] was “inactive” in each case. Moreover, the Potency entry in assay [8], in assay [9], in [12], in assay [16], in assay [17] and in assay [18] was “inactive” throughout. Also, the Potency result in [19] and in assay [20] was “inactive” in each case. For the same compound, the compound was called inactive in [7], in assay [10], in assay [11], in [13], in assay [14] and in [15].

`NCC(O)CC(=O)O` (stereo not given): the Potency result in [1], in assay [2], in [3], in assay [4], in assay [5] and in [6] was “inactive” in each case. For the same compound, the Potency result in [8], in assay [9], in assay [12], in [16], in assay [17] and in assay [18] was “inactive” each time. In addition, the Potency result in assay [19] and in [20] was “inactive” throughout. For the same compound, the outcome in [7], in assay [10], in assay [11], in [13], in assay [14] and in assay [15] was inactive.

On to `CC(C)COC(=O)OCN1C(=O)CN(CCN2CC(=O)N(COC(=O)OCC(C)C)C(=O)C2)CC1=O`, for which the Potency in assay [1] was 3.76 µM (active). Besides, the Potency result in assay [2], in assay [3], in [4], in assay [5], in [6] and in assay [8] was “inactive” throughout. In addition, the Potency entry in assay [9], in assay [12], in [16], in assay [17], in assay [18] and in [19] was “inactive” throughout. The Potency result in [20] is “inactive”. Further, the result in assay [7], in [10], in assay [11], in assay [13], in [14] and in assay [15] was inactive.

Turning to `CC1CCCC(C)N1NC(=O)c1ccc(Cl)c(S(N)(=O)=O)c1` (stereo not given), the Potency result in assay [1], in assay [2], in assay [3], in assay [4], in assay [5] and in assay [6] was “inactive” throughout. Moreover, the Potency result in [8], in assay [9], in assay [12], in assay [16], in assay [17] and in [18] was “inactive” in each case. The Potency entry in assay [19] and in assay [20] was “inactive” throughout. For the same compound, the compound was classed as inactive in assay [7], in assay [10], in assay [11], in assay [13], in assay [14] and in assay [15].

For `CCN(CC)C(=O)[C@]1(c2ccccc2)C[C@@H]1CN`, the Potency result in assay [1], in [2], in assay [3], in assay [4], in assay [5] and in assay [6] was “inactive” throughout. In addition, the Potency result in assay [8], in assay [9], in assay [12], in assay [16], in [17] and in assay [18] was “inactive” throughout. For the same compound, the Potency entry in assay [19] and in [20] was “inactive” each time. Further, the compound was classed as inactive in assay [7], in assay [10], in assay [11], in assay [13], in assay [14] and in assay [15].

On to `COC1=C(OC)C(=O)C(C/C=C(\C)CC/C=C(\C)CC/C=C(\C)CC/C=C(\C)CC/C=C(\C)CC/C=C(\C)CC/C=C(\C)CC/C=C(\C)CC/C=C(\C)CCC=C(C)C)=C(C)C1=O`, for which the Potency result in assay [1], in assay [2], in assay [3], in assay [4], in [5] and in [6] was “inactive” each time. For the same compound, the Potency entry in assay [8], in assay [9], in assay [12], in assay [16], in assay [17] and in [18] was “inactive” each time. For the same compound, the Potency result in assay [19] and in [20] was “inactive” each time. Further, the result in assay [7], in assay [10], in assay [11], in assay [13], in assay [14] and in [15] was inactive.
